The campaign covered roughly 420,000 compounds. About 50,000 (12%) were called active. Not shown: some 26% with an inconclusive outcome. Calls follow the shape of the dose curve; as a rule, active = well fitted inhibition curve with a large enough effect; inconclusive = small, poorly fitted or top-dose-only effect; inactive = flat fitted curve, though single readings scatter. The full list was thinned out, with actives kept by preference. Where a SMILES comes first, the peptide text is derived from it. The star is where a group is joined. Bz = O=C(c1ccccc1)*
Assay: qHTS for Inhibitors of human tyrosyl-DNA phosphodiesterase 1 (TDP1): qHTS in cells in presence of CPT; also: nearly all actives have a fitted effect of over 55% in size
Conditions: chicken DT40 Tdp1-/-;hTDP1 cells + 20 nM CPT, ATP luminescence, 48 h; series mostly up to 46.2 µM; activity change, negative = growth inhibition: at the top concentration
Summary of the method: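 Cell growth measured by CellTiter-Glo luminescence after a minimum 48 h, 37 C compound exposure with 20 nM CPT in Tdp1-knockout DT40 cells stably expressing hTDP1, seeded 400/well; qHTS titration format.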
% is scaled to controls: 0 for no effect and ±100 for the full control effect; potency is read from the fitted curve at half-maximal effect.

Structure (SMILES) | activity change, negative = growth inhibition | Potency
CC1CCCC(NC(=O)COC(=O)[C@@H]2CC(O)CN2S(=O)(=O)c2ccc3c(c2)OCCO3)C1C (stereo partly drawn) | -19.9% (inactive) | 
O=C(CSc1cn(CC(=O)N2CCOCC2)c2ccccc12)Nc1ccccc1 | -7.68% (inactive) | 
CCc1nc2ccc(C(=O)N(C)Cc3ccco3)cn2c1N(C)C(=O)Cc1ccccc1 | -1.23% (inactive) | 
CN(CC(=O)Nc1ccccc1C(F)(F)F)C(=O)Cc1ccccc1F | -12.4% (inactive) | 
CCn1ccnc1CNC(=O)CC1C(=O)NCCN1CCCc1ccccc1 (stereo not drawn) | 3.97% (inactive) | 
COc1ccc(CN2CC(C(=O)NC3CCCCC3)CC2=O)cc1 (stereo not drawn) | 1.05% (inactive) | 
CN1CCN(C(=O)C2=C[C@H](c3ccc4c(c3)OCO4)C[C@H](OCc3ccc(CO)cc3)O2)CC1 | 3.41% (inactive) | 
CCOc1ccccc1N(CC)C(=O)c1cc2ccc3cccnc3c2[nH]1 |  | 5.8 µM (active)
CCCC/C(C)=N/NC(=O)NC1CCCCC1 | -4.55% (inactive) | 
Nc1cccc(CCc2nc3ccccc3[nH]2)c1 | -2.04% (inactive) | 
O=C1c2ccccc2C(=O)N1c1cccc2ccccc12 | 6.79% (inactive) | 
Cc1ccc(Cc2nnc(SCC(=O)Nc3ccc(C)cc3C)[nH]c2=O)cc1 | -12% (inactive) | 
CCOC(=O)Nc1ccc2c(c1)N(C(=O)CCN1CCN(CCO)CC1)c1ccccc1CC2 | -0.457% (inactive) | 
COc1ccc(C(C#N)=C2C=CC(=NO)c3ccccc32)cc1 |  | 1.3 µM (active)
COc1ccc(NC(=O)C2=NNC(=O)CC2)cc1S(=O)(=O)N1CCCCC1 | -28.9% (inactive) | 
CCN1CCN(C(=O)CSc2ccc(C)cc2)CC1 | 12.1% (inactive) | 
CC1CC(NC(=S)N(C)C)CC(C)(C)C1 (stereo not drawn) | -16.6% (inactive) | 
Cc1ccc(S(=O)(=O)NCC(=O)N(CC(=O)NCC2CCCO2)c2cccc(F)c2)cc1 (stereo not drawn) | -1.7% (inactive) | 
Cc1cccc(NC(=O)/C(=C\c2ccco2)NC(=O)c2ccccc2)c1 | -2.66% (inactive) | 
O=C(O)c1cc(S(=O)(=O)NC2CCCc3ccccc32)ccc1O (stereo not drawn) | 33.7% (inactive) | 
CC(=O)N1CCC2(CCCN(Cc3ccccc3)C2)CC1 | 10.1% (inactive) | 
O=C(CCc1nnc(Cc2ccc3c(c2)OCO3)o1)NCCc1ccccc1Cl |  | 11.6 µM (active)
Cc1ccc(-n2ncc3c(=O)n(Cc4cccc(C(F)(F)F)c4)cnc32)cc1C | 0.615% (inactive) | 

Structure (SMILES) | activity change, negative = growth inhibition | Potency
COC(=O)C1=C(C(=O)OC)C2(OC1c1ccc(Br)cc1)C(=O)c1ccccc1C2=O (stereo not drawn) | -7.41% (inactive) | 
COc1cccc(OCC(=O)NCCS(=O)(=O)N2CCN(c3ccccc3)CC2)c1 | -18.7% (inactive) | 
O=C(NC(Cc1ccccc1)C(=O)N1CCCC1C(=O)O)c1ccccc1 (stereo not drawn) (Bz-Phe-Pro-OH; configuration not given here) | 9.2% (inactive) | 
O=C(NCc1ccccc1)[C@H]1C[C@@H]1[C@H](NP(=O)(c1ccccc1)c1ccccc1)c1ccccc1 |  | 18.4 µM (active)
CC(NC(=O)Cn1cc(C(F)(F)F)cc(Cl)c1=O)c1ccccc1 (stereo not drawn) | 17.6% (inactive) | 
COc1ccc(CCNC(=O)Cn2c(=O)n(CC3CCCO3)c(=O)c3ccccc32)cc1OC (stereo not drawn) | -1.14% (inactive) | 
COc1cc(Cl)c(C)cc1NC(=O)CSc1nnc(CN2CCCC2)o1 | -20.8% (inactive) | 
CC[C@]1(c2ccccc2OC)C(=O)N(C(=O)OC)N1C(=O)OC |  | 20.6 µM (active)
CCN(CC)c1ccc(/C=N/Nc2nc(C)cc(C)n2)c(O)c1 |  | 4.11 µM (active)
CN(CC(=O)Nc1ccccc1Cl)C(=O)c1ccccc1SCC(=O)N1CCCC1 | 1.16% (inactive) | 
O=C(CCCN=C1NS(=O)(=O)c2ccccc21)OCC(=O)c1ccc(F)c(F)c1 | 27.8% (inactive) | 
N#CC(Cc1cc2ccccc2n1S(=O)(=O)c1ccccc1)OCc1ccccc1 (stereo not drawn) | -17.2% (inactive) | 
Cc1ccc(S(=O)(=O)N(C)C)cc1NC(=O)C(C)OC(=O)c1ccc2ccccc2n1 (stereo not drawn) | -5.45% (inactive) | 
CCN(CC)CCn1cnc2c1c(=O)[nH]c(=O)n2Cc1ccccc1 | 5.18% (inactive) | 
CC(C)[C@@H]1NC(=O)[C@H](Cc2ccccc2)NC(=O)[C@@H](CC(=O)O)NC(=O)CNC(=O)[C@H](CCCNC(=N)N)NC1=O | 0.634% (inactive) | 
CC(NC(=O)c1ccc(S(=O)(=O)Nc2ccccc2)cc1)c1ccc(S(N)(=O)=O)cc1 (stereo not drawn) | -0.898% (inactive) | 
O=C(Nc1ccc(-c2nc3cc(NC(=O)c4ccccc4Cl)ccc3o2)cc1)c1ccccc1Cl |  | 7.31 µM (active)
O=C(NCc1ccccc1)C1CCN(C(=O)Cc2ccccc2)CC1 | 13% (inactive) | 
CCCc1ccc(C(=O)[C@@H]2[C@@H](C(C)=O)N3c4ccc(F)cc4C=C[C@@H]3[C@@]23C(=O)Nc2ccccc23)cc1 |  | 23.1 µM (active)
C/C(=N\NC(=O)COc1c(C)cccc1C)c1cccs1 | -4.87% (inactive) | 
CN(C)CCN1CCN(c2cc(-c3cccc(Cl)c3)nc3ccnn23)CC1 | -95.5% (inactive) | 
CSc1nc2ccc(S(=O)(=O)N3CCc4ccccc43)cc2s1 |  | 16.4 µM (active)
O=C(c1ccc2c(c1)N(Cc1ccc(F)cc1)C(=O)c1ccccc1S2(=O)=O)N1CCN(c2ccccn2)CC1 |  | 14.6 µM (active)

Structure (SMILES) | activity change, negative = growth inhibition | Potency
COc1ccc(CCNC(=O)CSc2nnc3ccc(-c4ccncc4)nn23)cc1 | -27.7% (inactive) | 
COc1ccc(C(=O)OCC(=O)N2CC(=O)Nc3ccccc32)cc1Br | -8.62% (inactive) | 
CC(C)c1ccc(S(=O)(=O)N2CCC3(CC2)OCCO3)cc1 | -2.81% (inactive) | 
CCOC(=O)c1ccc(S(=O)(=O)N(CCO)Cc2cc3cc(OC)c(OC)cc3[nH]c2=O)cc1 | 6.26% (inactive) | 
CCN1CCN(C(=O)Cn2nc(C)n3c(cc4c(OC)cccc43)c2=O)CC1 | -1.1% (inactive) | 
CCc1c(C)nc(N2CCN(Cc3ccccc3)CC2)[nH]c1=O | -24.7% (inactive) | 
Cc1ccc(NC(=S)N(Cc2ccco2)C(C)c2cccs2)cc1 (stereo not drawn) | -11.9% (inactive) | 
Cc1cc(C(=O)OC(C)C(=O)NC2CCCCC2C)c(C)o1 (stereo not drawn) | 3.31% (inactive) | 
Cc1ccccc1-c1nc2cc(NC(=O)c3cccc(OCCC(C)C)c3)ccc2o1 |  | 23.1 µM (active)
CCNc1nc(Oc2ccc(C(=O)OC)cc2)nc(N2CCOCC2)n1 | -2.75% (inactive) | 
CC(Sc1ncnc2c1cnn2-c1ccccc1)C(=O)Nc1ccc(N2CCOCC2)cc1 (stereo not drawn) | 4.76% (inactive) | 
COc1ccccc1CNC(=O)CN1CCC(n2cnc3cc(F)ccc32)CC1 | -7.82% (inactive) | 
COc1cc2c(cc1OC)CN(CC(=O)Nc1ccc(F)cc1)CC2 | 0.106% (inactive) | 
O=C(CCN1CCc2ccccc2C(O)(c2ccccc2)C1)c1ccc2c(c1)OCCO2 (stereo not drawn) |  | 2.31 µM (active)
O=C(CSc1nc2ccccc2c(=O)n1-c1ccc(F)cc1)NC1CC1 | -14.4% (inactive) | 
CC(C)c1c(C(=O)N/N=C/c2ccccc2C(=O)O)nnn1-c1nonc1N | 2.99% (inactive) | 
CCN1CCN(Cc2nc3c(c(=O)n(C)c(=O)n3C)n2CC(=O)c2ccccc2)CC1 | -4.17% (inactive) | 
CCOC(=O)NN1C(=O)c2ccccc2NC1c1ccccc1O (stereo not drawn) |  | 16.4 µM (active)
CCOc1ccc(NC(=O)Cn2c(=O)n(CCCC(=O)NCc3ccc4c(c3)OCO4)c(=O)c3ccccc32)cc1 | -2.1% (inactive) | 
CCOC(=O)C1CCC(CN(Cc2ccc(OC)cc2)S(=O)(=O)c2ccc(F)c(C(=O)Nc3cc(C)ccc3C)c2)CC1 (stereo not drawn) | -12.5% (inactive) | 
CSc1nc(N(C)NC(=O)c2cccc(C)c2)c2ccccc2n1 |  | 0.0517 µM (active)
COC(OC)c1ccnc(SCc2ccccc2Cl)n1 | 13.7% (inactive) | 

Reference: PubChem BioAssay AID686979 (National Center for Advancing Translational Sciences (NCATS), 2013)
